A short description of assay [1]: ATG_CRE_CIS: Attagene CIS-FACTORIAL HepG2 Assay for human cAMP Responsive Element (CRE) binding protein 3 (AID 2282926). As to conditions: HepG2 CRE cis-reporter, Attagene multiplexed mRNA; actives raise or lower the signal. In outline: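 We dosed HepG2 cells bearing multiple cis-promoter reporter units for 24 h and measured reporter mRNA by RT-PCR with capillary electrophoresis detection. Bidirectional concentration-response fitting used DMSO as negative control.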

Assay [2] addresses CCAAT/enhancer-binding protein beta (Homo sapiens) (UniProt P17676). The experiment in a line: ATG_C_EBP_CIS: Attagene CIS-FACTORIAL HepG2 Assay for human CCAAT/Enhancer Binding Protein (C/EBP) beta (AID 2282927). As to conditions: HepG2 Attagene cis-factorial transcription factor reporter; actives raise or lower the signal. In outline: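 HepG2 transiently transfected with multiplexed reporter units under cis-regulatory promoters reporting endogenous C/EBPb activity. After 24 h exposure, reporter mRNA assayed by RT-PCR, fluorescent labelling, HpaI digestion and capillary electrophoresis; bidirectional fitting versus DMSO.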

Assay [3] in a line: ATG_CMV_CIS: Attagene CIS-FACTORIAL HepG2 Assay for human CMV (Internal Marker) (AID 2282928).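 Note: endpoint acts as a background internal control marker rather than a target.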 As to conditions: HepG2 CMV promoter reporter, transcription factor profiling; actives raise or lower the signal. A digest of the protocol: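 CMV internal-marker background readout in transiently transfected HepG2 cells bearing cis-regulated reporter units. Reporter mRNA is measured 24 h after dosing by RT-PCR and capillary electrophoresis, with bidirectional fitting against DMSO.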

Assay [4] is described as follows: ATG_DR4_LXR_CIS: Attagene CIS-FACTORIAL HepG2 Assay for human Liver X Receptor (LXR), DR4 submotif (AID 2282929). As to conditions: HepG2 Attagene DR4 cis-reporter, mRNA transcription; actives raise or lower the signal. A digest of the protocol: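 Cells were transfected with multiple reporter transcription units, exposed to chemicals for 24 hours, then lysed for RNA. Reporter mRNA induction was measured by RT-PCR with capillary electrophoresis detection and fitted in both directions relative to DMSO.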

The target of assay [5] is Aryl hydrocarbon receptor (Homo sapiens) (UniProt P35869). In words: ATG_Ahr_CIS: Attagene CIS-FACTORIAL HepG2 Assay for human Aryl Hydrocarbon Receptor (Ahr) (AID 2282930). The following applies: HepG2 AhR cis-factorial reporter transcription; actives raise or lower the signal. In outline:
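HepG2 cells transiently transfected with cis-element-driven multiplexed reporter units; endogenous AhR activity read as reporter mRNA 24 h after dosing, via RT-PCR, 6-FAM labelling, HpaI digestion and capillary electrophoresis. Bidirectional fit relative to DMSO.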

Assay [6] in a line: ATG_AP_1_CIS: Attagene CIS-FACTORIAL HepG2 Assay for human Activator Protein 1 (AP-1) (AID 2282931). As to conditions: HepG2 Attagene cis-factorial AP-1 reporter mRNA; actives raise or lower the signal. In outline: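 Endogenous transcription-factor activity in human HepG2 liver cells is read through a cis-promoter reporter transcript, sampled 24 h after dosing. Detection uses RT-PCR with capillary electrophoresis; values come from bidirectional fitting relative to DMSO.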

Assay [7] is described as follows: ATG_AP_2_CIS: Attagene CIS-FACTORIAL HepG2 Assay for human Activator Protein 2 (AP-2) (AID 2282932). As to conditions: HepG2 AP-2 cis-reporter, Attagene transcription factor profiling; actives raise or lower the signal. A digest of the protocol: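 Multiplexed mRNA reporter assay in HepG2: cis-regulated units report endogenous factor activity after 24 h treatment. Fluorescence from capillary electrophoresis of RT-PCR products gives the signal, with DMSO as baseline.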

The nature of assay [8]: ATG_BRE_CIS: Attagene CIS-FACTORIAL HepG2 Assay for human Bone Morphogenetic Protein (BMP) Response Element (BRE) (AID 2282933). The following applies: HepG2 BMP response element reporter, Attagene transcription factor profiling; actives raise or lower the signal. A digest of the protocol: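 HepG2 cells transiently transfected with multiplexed cis-element reporter units were dosed with chemical for 24 h. Reporter mRNA was measured by RT-PCR with fluorescent labelling, HpaI digestion and capillary electrophoresis; bidirectional fitting relative to DMSO.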

For assay [9], the target named is Retinoic acid receptor alpha (Homo sapiens) (UniProt P10276). The experiment in a line: ATG_DR5_RAR_CIS: Attagene CIS-FACTORIAL HepG2 Assay for human Retinoic Acid Receptor Alpha (RARE), DR5 submotif (AID 2282934).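 For AC50: reporter responds to endogenous RAR alpha beta and gamma in HepG2 not RARA alone.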 As to conditions: HepG2 Attagene cis-factorial RARE DR5 reporter, mRNA; actives raise or lower the signal. In outline:
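HepG2 cells transiently transfected with multiplexed reporter units; DR5 cis-element drives reporter through endogenous transcription factors. After 24 h dosing, reporter mRNA quantified by RT-PCR, fluorescent labeling, HpaI digestion and capillary electrophoresis; bidirectional fitting versus DMSO.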

The target in assay [10] is Transcription factor E2F1 (Homo sapiens) (UniProt Q01094). The experiment in a line: ATG_E2F_CIS: Attagene CIS-FACTORIAL HepG2 Assay for human E2F Transcription Factor 1 (AID 2282935). As to conditions: HepG2 Attagene cis-reporter, E2F reporter RNA transcripts; actives raise or lower the signal. In outline:
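Measures reporter transcript levels via RT-PCR with capillary electrophoresis detection in HepG2 cells harboring cis-regulated reporter units; 24 h post-dose; bidirectional curve fitting with DMSO as baseline.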

The nature of assay [11]: ATG_E_Box_CIS: Attagene CIS-FACTORIAL HepG2 Assay for human Enhancer Box (E-box) (AID 2282936). As to conditions: HepG2 E-box cis-reporter transcription, actives raise or lower the signal. A digest of the protocol: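 First, HepG2 cells receive multiple cis-regulated reporter constructs by transient transfection. Next, chemicals are applied for 24 h. Finally, reporter mRNA is quantified via RT-PCR and capillary electrophoresis, with DMSO as baseline.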

Assay [12] is described as follows: ATG_M_61_CIS: Attagene CIS-FACTORIAL HepG2 Assay for M61 Transcription Factor (Internal Marker) (AID 2282937). As to conditions: HepG2 Attagene CIS-FACTORIAL M61 internal marker reporter; actives raise or lower the signal. A digest of the protocol: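 Cells were transfected with reporter units under cis-regulatory promoters, treated with chemicals for 24 h, then lysed for RNA. Reporter transcripts were quantified by RT-PCR and capillary electrophoresis, and activity was fitted bidirectionally against DMSO.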

A short description of assay [13]: ATG_M_19_CIS: Attagene CIS-FACTORIAL HepG2 Assay for M19 Transcription Factor (Internal Marker) (AID 2282939). As to conditions: HepG2 Attagene CIS-FACTORIAL M19 internal marker reporter; actives raise or lower the signal. A digest of the protocol: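 HepG2 cells transiently transfected with cis-regulated multiple reporter transcription units were dosed for 24 h; reporter mRNA was quantified by RT-PCR, 6-FAM primer-extension labelling, HpaI digestion and capillary electrophoresis, with bidirectional fitting against DMSO baseline.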

Assay [14] in a line: ATG_ERE_CIS: Attagene CIS-FACTORIAL HepG2 Assay for Estrogen Response Element (ERE) (AID 2282940). As to conditions: HepG2 ERE cis-reporter, Attagene RNA transcript; actives raise or lower the signal. A digest of the protocol:
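HepG2 cells transiently transfected with cis-promoter-driven multiplexed reporter transcription units report endogenous TF activity. After 24 h compound exposure, reporter mRNA is quantified by RT-PCR with capillary electrophoresis fluorescence; bidirectional fitting versus DMSO baseline.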

The nature of assay [15]: ATG_Ets_CIS: Attagene CIS-FACTORIAL HepG2 Assay for human Erythroblast Transformation Specific (ETS) (AID 2282941). As to conditions: HepG2 ETS cis-reporter transcription, actives raise or lower the signal. A digest of the protocol:
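HepG2 cells transfected with multiple cis-regulated reporter units measuring endogenous ETS-driven transcription, 24 h after dosing. Reporter mRNA quantified by RT-PCR with capillary electrophoresis; bidirectional fit relative to DMSO.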

In assay [16] the target is Hepatocyte nuclear factor 3-beta (Homo sapiens) (UniProt Q9Y261). The experiment in a line: ATG_FoxA2_CIS: Attagene CIS-FACTORIAL HepG2 Assay for human Forkhead box A2 (FOXA2) (AID 2282942). The following applies: HepG2 cis-reporter transcription factor activity, 24 h; actives raise or lower the signal. A digest of the protocol:
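Endogenous transcription factor activity was read in HepG2 cells carrying transiently transfected cis-promoter reporter units. After 24 h dosing, reporter mRNA was quantified by RT-PCR and capillary electrophoresis, and values fitted bidirectionally versus DMSO.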

A short description of assay [17]: ATG_FoxO_CIS: Attagene CIS-FACTORIAL HepG2 Assay for human Forkhead box O (FoxO) (AID 2282943). As to conditions: HepG2 Attagene cis-reporter, FoxO element, mRNA; actives raise or lower the signal. In outline: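 HepG2 cells transiently transfected with cis-element-driven reporter units report endogenous FoxO activity. After 24 h chemical exposure, reporter mRNA quantified by RT-PCR, fluorescent labeling, HpaI digestion and capillary electrophoresis; bidirectional fit versus DMSO.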

The nature of assay [18]: ATG_GATA_CIS: Attagene CIS-FACTORIAL HepG2 Assay for human GATA Binding Protein (AID 2282944). As to conditions: HepG2 GATA cis-element reporter, Attagene multiplex mRNA; actives raise or lower the signal. In outline: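 HepG2 cells transiently transfected with multiplexed cis-element reporter units reflecting endogenous transcription factor activity; reporter mRNA measured after 24 h dosing by RT-PCR, 6-FAM labeling, HpaI digestion and capillary electrophoresis. Bidirectional fitting versus DMSO baseline.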

Assay [19] can be described thus: ATG_GLI_CIS: Attagene CIS-FACTORIAL HepG2 Assay for human Zinc Finger Protein GLI1 (AID 2282945). As to conditions: HepG2, Attagene cis-factorial reporter mRNA, GLI element; actives raise or lower the signal. A digest of the protocol: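 Transiently transfected HepG2 cells report endogenous transcription factor activity via cis-element-driven reporter units. After 24 h compound exposure, reporter mRNA was measured by RT-PCR with capillary electrophoresis; bidirectional fitting against DMSO baseline.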

Assay [20] can be described thus: ATG_EGR_CIS: Attagene CIS-FACTORIAL HepG2 Assay for human Early Growth Response 1 (EGR1) (AID 2282938). As to conditions: HepG2 Attagene CIS-FACTORIAL EGR reporter mRNA; actives raise or lower the signal. In outline: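 Endogenous TF activity in HepG2 liver cells was gauged through cis-promoter reporter constructs transiently transfected. After 24 h dosing, reporter mRNA was quantified by RT-PCR and capillary electrophoresis, and curves fitted in both directions versus DMSO.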

Several values for one entry are separate records, joined by “and”; a condition that tells them apart may be missing. Equal values may be shown once. Some compounds were tested as several samples or in several runs, with calls that do not always agree. Activity calls are given as the source filed them. Rule for the calls: active = hit-call score of the fitted dose curve at least 0.9, where 1 is the maximum; inactive = score below 0.9.

Usually AC50 stands for the concentration at which the activity in the assay is half-maximal.

Sequence of Aryl hydrocarbon receptor (Homo sapiens) (P35869 whole entry, looked up): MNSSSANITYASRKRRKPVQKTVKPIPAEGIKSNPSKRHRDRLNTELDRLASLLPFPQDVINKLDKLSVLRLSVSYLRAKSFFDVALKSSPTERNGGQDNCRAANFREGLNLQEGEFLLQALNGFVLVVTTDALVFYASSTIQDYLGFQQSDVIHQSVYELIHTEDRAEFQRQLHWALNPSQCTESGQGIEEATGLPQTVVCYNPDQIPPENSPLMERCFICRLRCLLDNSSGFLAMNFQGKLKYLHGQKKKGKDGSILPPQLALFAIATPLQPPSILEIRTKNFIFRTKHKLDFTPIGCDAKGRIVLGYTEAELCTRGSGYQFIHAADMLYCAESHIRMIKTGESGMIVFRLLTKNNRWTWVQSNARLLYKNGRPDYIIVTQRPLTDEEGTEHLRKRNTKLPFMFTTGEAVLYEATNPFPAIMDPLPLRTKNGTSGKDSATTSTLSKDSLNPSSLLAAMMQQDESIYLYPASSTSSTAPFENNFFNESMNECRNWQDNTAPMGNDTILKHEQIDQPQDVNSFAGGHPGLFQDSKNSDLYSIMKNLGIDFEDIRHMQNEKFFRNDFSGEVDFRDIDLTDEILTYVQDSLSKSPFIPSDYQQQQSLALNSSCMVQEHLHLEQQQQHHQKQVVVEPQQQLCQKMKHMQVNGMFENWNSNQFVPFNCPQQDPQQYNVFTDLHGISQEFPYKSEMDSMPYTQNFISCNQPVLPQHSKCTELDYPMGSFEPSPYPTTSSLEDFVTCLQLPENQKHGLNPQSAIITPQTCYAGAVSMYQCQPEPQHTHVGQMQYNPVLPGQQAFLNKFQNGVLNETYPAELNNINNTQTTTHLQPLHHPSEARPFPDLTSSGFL
Sequence of Transcription factor E2F1 (Homo sapiens) (Q01094 whole entry, looked up): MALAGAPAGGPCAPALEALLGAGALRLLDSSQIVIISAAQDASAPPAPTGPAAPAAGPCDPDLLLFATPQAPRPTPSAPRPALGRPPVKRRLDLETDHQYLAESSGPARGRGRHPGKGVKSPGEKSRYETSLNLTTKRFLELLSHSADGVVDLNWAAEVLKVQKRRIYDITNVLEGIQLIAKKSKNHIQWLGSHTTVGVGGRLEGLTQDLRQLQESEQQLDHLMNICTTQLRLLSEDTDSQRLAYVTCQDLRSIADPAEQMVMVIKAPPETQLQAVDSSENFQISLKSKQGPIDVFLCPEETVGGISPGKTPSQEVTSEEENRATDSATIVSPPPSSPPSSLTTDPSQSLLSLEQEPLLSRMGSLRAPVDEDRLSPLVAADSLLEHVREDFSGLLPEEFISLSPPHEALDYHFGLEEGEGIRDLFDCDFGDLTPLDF
Sequence of CCAAT/enhancer-binding protein beta (Homo sapiens) (P17676 whole entry, looked up): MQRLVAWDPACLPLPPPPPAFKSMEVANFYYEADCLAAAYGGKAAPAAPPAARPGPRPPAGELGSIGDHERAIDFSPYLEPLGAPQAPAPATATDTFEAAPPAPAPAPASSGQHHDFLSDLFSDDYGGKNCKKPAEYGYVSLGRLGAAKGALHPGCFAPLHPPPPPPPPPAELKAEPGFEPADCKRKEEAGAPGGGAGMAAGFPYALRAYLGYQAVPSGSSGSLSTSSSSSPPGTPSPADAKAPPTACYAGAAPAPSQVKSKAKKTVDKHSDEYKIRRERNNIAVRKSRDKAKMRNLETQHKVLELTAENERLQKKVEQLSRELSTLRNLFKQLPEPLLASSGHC
Sequence of Hepatocyte nuclear factor 3-beta (Homo sapiens) (Q9Y261 whole entry, looked up): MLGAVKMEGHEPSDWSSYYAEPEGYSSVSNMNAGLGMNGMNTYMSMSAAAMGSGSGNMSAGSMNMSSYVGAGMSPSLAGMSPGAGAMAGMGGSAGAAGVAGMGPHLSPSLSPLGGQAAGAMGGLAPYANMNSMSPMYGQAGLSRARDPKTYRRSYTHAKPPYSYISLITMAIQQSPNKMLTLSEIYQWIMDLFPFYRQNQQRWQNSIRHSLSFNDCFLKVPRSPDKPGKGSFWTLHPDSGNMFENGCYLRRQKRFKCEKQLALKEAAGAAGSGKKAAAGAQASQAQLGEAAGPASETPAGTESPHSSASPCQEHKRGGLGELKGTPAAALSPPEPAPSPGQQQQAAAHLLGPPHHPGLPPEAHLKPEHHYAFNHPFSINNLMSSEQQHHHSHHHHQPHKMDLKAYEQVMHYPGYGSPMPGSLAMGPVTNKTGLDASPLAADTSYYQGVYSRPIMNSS
Sequence of Retinoic acid receptor alpha (Homo sapiens) (P10276 whole entry, looked up): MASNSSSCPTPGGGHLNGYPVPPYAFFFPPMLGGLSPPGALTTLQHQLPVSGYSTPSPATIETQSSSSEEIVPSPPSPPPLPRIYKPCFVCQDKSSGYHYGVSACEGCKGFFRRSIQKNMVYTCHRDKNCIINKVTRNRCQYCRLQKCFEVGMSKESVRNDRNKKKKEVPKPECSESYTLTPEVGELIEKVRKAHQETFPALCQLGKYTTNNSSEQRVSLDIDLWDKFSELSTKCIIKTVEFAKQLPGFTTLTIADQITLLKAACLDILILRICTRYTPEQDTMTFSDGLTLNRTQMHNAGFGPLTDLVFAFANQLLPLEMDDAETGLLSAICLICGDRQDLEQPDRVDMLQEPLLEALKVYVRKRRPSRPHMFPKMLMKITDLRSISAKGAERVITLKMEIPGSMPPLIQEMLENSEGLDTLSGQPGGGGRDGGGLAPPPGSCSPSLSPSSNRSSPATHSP

With `OCC(CO)(CO)CO`, the result in [1], in assay [2], in assay [3], in [4], in [5] and in assay [6] was inactive. In addition, the result in assay [7], in [8], in [9], in assay [10], in assay [11] and in assay [12] was inactive. Further, the outcome in [13], in assay [14], in assay [15], in [16], in assay [17] and in [18] was inactive. Besides, in assay [19], the call was inactive. Besides, the AC50 in assay [14] is 100 µM (active).
As to `FC(F)(F)C(F)(F)C(F)(F)C(F)(F)C(F)(F)C(F)(F)I`, the molecule was classed as inactive in [1], in [2], in assay [3], in [4], in [5] and in assay [6]. Besides, the molecule was classed as inactive in assay [7], in assay [8], in assay [9], in [10], in assay [11] and in assay [12]. In addition, the molecule was called inactive in assay [13], in assay [15], in assay [16], in [17], in assay [18] and in assay [19]. Besides, the concentration at half-maximal activity (AC50) was 103 µM (active) in assay [9]; 24 µM (active) and 27.1 µM (active) in assay [14].
Consider `c1ccc2c(c1)-c1cccc3c1c-2cc1ccccc13`, for which the outcome in [1], in [2], in [3], in assay [4], in [6] and in assay [7] was inactive. The outcome in assay [8], in [9], in assay [11], in [12], in assay [20] and in [13] was inactive. The molecule was called inactive in assay [14], in assay [15], in [16], in assay [17], in [18] and in [19]. For the same molecule, the concentration at half-maximal activity (AC50) in [5] was 57 nM (active) and 28.1 µM (active); in assay [14] it was 0.929 µM (active).

The record behind these values is PubChem BioAssay (EPA / NIEHS).
